The values that follow come from PubChem BioAssay.

In test [1] the test system is PRMT1 (protein arginine N-methyltransferase 1). The experiment in a line: small molecules binding arginine methyltransferase PRMT1 – biochemical, small-molecule microarray, 635 nm fluorescence, primary screen (AID 1088).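 Also: binding of Prmt1 protein to compounds spotted on small-molecule microarray slides.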 Particulars: higher = more signal.
Test [2] in a line: growth effects on S. cerevisiae YJM789 – YJM789 clinical isolate, OD600, 24 h, basal, primary screen (AID 1089).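 Also: growth of clinical yeast isolate S. cerevisiae YJM 789 seeded 1000 cells per well; test concentration not given here.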 Particulars: higher = more signal, called active from +8 up or from −8 down.
Test [3] in a line: S. pombe growth modifiers, basal conditions – strain 972, OD600, 24 h, no modulator, primary screen (AID 1090).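 Also: basal condition with compound alone and no growth modifier present; test concentration not given here.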 Particulars: S. pombe 972 growth, higher = more signal, called active from +8 up or from −8 down.
A short description of test [4]: budding yeast growth modifiers under rapamycin – strain BY4716, OD600, 96 h, primary screen (AID 1091). Also: test concentration not given here. Particulars: S. cerevisiae BY4716 + rapamycin, higher = more signal, called active from +8 up or from −8 down.
Test [5] addresses Torsin-1A-interacting protein 2 (Homo sapiens) (UniProt Q8NFQ8). The experiment in a line: small molecules binding lysate-expressed LULL1 – cell lysate, human LULL1 lysate, 635/667 nm fluorescence, primary screen (AID 1092).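 Also: probe is lysate of COS7 cells overexpressing human LULL1; score merges per-feature 667 nm fluorescence with signal-to-noise.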 Particulars: small-molecule microarray, hLULL1 lysate binding, 635 nm fluorescence; higher = more signal.
Test [6] is described as follows: optical density change of DRC41 E. coli – strain DRC41, OD650, 24 h, E. coli filamentation project, primary screen (AID 1093).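 Also: MC1000 strain lacking acrAB efflux and sulA so SOS filamentation is blocked; test concentration not given here.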 Particulars: E. coli DRC41 growth, higher = more signal, called active from +8 up or from −8 down.
Test [7] can be described thus: probe aLefty2 binding to arrayed compounds – biochemical, biotinylated probe, 635/667 nm fluorescence, primary screen (AID 1094).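 Also: score merges spot fluorescence near 667 nm with spot signal-to-noise ratio.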 Particulars: small-molecule microarray, higher = more signal.
The test system of test [8] is Noggin (protein binding on small-molecule microarray). The experiment in a line: small molecules binding Noggin protein – biochemical, 635/667 nm fluorescence, primary screen (AID 1095).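 Also: score merges 667 nm feature fluorescence with signal to noise over triplicate slides.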 Particulars: 635 nm fluorescence, higher = more signal.
Test [9] has as its target Neurogenic locus notch homolog protein 3 (Homo sapiens) (UniProt Q9UM47). The experiment in a line: small molecules binding NOTCH3 protein – biochemical, 635/667 nm fluorescence, primary screen (AID 1096). Particulars: small-molecule microarray, 635 nm fluorescence, higher = more signal.
A short description of test [10]: probe aEGFR binding to arrayed compounds – biochemical, biotinylated probe, 635/667 nm fluorescence, primary screen (AID 1097).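 Also: probe is a biotinylated anti-EGFR antibody binding compounds printed on slides; score combines fluorescence near 667 nm and signal to noise of each spot.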 Particulars: small-molecule microarray, higher = more signal.

The source made the active and inactive calls.

Sequence of Neurogenic locus notch homolog protein 3 (Homo sapiens) (Q9UM47 whole entry, looked up): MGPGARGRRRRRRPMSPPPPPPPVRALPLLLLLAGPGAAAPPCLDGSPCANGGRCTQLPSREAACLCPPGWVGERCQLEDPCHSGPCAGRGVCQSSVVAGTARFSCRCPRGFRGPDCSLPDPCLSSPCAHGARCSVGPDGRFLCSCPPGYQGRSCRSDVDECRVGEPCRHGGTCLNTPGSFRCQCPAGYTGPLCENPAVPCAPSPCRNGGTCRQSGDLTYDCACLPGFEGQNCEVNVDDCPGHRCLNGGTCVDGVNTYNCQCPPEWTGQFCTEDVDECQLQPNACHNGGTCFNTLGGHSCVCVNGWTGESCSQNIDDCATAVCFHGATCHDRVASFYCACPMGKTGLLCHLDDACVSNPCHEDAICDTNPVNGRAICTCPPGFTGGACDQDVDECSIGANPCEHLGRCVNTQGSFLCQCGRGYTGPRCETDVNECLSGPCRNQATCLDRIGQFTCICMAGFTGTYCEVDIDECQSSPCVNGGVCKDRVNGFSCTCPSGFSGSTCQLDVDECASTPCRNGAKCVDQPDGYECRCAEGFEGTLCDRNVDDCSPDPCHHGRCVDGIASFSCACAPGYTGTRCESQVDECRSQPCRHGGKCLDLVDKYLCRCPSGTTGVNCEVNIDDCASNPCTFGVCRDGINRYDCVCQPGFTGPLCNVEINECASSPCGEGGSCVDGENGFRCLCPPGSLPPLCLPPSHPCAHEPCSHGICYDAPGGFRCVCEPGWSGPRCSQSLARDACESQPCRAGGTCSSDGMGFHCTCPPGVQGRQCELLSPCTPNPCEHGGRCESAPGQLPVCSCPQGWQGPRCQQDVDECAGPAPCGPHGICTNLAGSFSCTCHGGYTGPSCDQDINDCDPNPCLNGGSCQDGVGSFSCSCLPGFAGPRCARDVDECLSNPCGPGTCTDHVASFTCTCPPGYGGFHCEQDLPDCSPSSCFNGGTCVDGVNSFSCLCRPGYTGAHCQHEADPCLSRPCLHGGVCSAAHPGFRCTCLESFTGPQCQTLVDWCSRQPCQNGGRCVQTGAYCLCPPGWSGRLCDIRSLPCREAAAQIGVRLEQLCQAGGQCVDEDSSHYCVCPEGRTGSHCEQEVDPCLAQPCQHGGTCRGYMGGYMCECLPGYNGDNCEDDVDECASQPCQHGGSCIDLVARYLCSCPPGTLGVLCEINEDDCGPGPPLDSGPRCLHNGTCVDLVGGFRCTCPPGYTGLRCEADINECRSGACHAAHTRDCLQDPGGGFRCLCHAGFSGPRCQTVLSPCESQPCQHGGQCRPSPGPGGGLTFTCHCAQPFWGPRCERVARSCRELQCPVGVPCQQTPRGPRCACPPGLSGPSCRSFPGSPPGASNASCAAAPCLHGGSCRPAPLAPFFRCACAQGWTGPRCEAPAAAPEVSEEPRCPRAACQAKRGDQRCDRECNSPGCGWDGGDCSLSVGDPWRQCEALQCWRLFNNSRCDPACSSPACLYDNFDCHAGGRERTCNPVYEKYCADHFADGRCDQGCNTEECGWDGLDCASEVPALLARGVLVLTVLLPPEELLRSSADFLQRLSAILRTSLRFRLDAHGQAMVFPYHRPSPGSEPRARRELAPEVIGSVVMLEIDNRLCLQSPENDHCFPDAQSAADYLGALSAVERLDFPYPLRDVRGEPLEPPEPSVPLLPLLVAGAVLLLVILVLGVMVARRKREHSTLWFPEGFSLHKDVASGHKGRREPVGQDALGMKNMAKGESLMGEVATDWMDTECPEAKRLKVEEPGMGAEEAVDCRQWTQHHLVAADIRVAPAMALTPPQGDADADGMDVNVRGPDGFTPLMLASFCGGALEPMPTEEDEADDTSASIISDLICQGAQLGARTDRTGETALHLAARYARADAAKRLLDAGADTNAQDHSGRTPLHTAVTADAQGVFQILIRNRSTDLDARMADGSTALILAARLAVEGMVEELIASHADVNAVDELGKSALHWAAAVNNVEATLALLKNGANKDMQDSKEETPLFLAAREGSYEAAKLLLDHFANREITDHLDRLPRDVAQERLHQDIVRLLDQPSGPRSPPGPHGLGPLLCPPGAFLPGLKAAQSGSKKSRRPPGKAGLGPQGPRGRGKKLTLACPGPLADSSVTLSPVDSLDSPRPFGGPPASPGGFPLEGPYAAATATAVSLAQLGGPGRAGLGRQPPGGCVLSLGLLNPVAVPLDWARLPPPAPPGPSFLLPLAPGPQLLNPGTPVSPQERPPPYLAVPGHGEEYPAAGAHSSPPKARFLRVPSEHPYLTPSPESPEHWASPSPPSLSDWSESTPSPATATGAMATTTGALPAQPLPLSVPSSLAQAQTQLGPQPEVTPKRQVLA
Sequence of Torsin-1A-interacting protein 2 (Homo sapiens) (Q8NFQ8 whole entry, looked up): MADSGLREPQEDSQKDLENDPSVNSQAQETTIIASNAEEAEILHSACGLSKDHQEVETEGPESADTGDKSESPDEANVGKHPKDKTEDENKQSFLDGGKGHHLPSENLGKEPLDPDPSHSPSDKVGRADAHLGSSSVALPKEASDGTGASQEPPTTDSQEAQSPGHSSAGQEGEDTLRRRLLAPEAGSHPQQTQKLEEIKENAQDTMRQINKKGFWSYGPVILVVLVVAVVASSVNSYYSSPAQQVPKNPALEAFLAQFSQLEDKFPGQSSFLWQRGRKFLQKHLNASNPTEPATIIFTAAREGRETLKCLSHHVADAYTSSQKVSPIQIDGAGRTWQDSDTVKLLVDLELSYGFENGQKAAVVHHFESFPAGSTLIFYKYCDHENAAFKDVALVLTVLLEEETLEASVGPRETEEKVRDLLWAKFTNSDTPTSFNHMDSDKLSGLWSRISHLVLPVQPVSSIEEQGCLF

For `COc1ccc([Si](C)(C)[C@@H]2[C@@H](CC(=O)N3CCC[C@H]3CO)O[C@]3(C(=O)N(Cc4cccc(N5C(=O)c6cccc7cccc5c67)c4)c4ccccc43)[C@H]2C)cc1`, the composite z-score in [1] is 1.34; in test [5], 1.48; in [7], -0.0757; in [8] it was 0.641; in test [9], 0.368; in test [10] it was -0.115. In addition, the z-score in test [2] is -0.702 (inactive); in [3], -0.487 (inactive); in test [4] it was -0.158 (inactive); in test [6], 1.55 (inactive).
As to `C=CCNC(=O)[C@H]1[C@@H]2C(=O)O[C@@H](c3ccccc3)[C@@H](c3ccccc3)N2[C@@H](c2ccc(OCCO)cc2)[C@]12C(=O)Nc1ccc(C#Cc3ccc(OC)cc3)cc12`, the composite z-score in test [1] was 1.56; in test [5], 2.75; in test [7], 0.326; in [8], 1.27; in test [9], 1.11; in test [10], 0.166. For the same molecule, the z-score in test [2] was 3.23 (inactive); in [3] it was 2.1 (inactive); in test [4], 5.57 (inactive); in test [6], 0.741 (inactive).
`C[C@]1(C(=O)NC2CC2)c2ccccc2C(=O)N(Cc2cc(F)cc(C(F)(F)F)c2)[C@H]1c1ccc(CO)cc1`: the composite z-score was 1.52 in test [1]; 3.29 in [5]; -0.188 in [7]; -0.104 in test [8]; 0.518 in test [9]; -0.312 in test [10]. In addition, the z-score is 0.257 (inactive) in test [2], -0.194 (inactive) in test [3], 0.217 (inactive) in test [4] and 0.299 (inactive) in [6].
As for `O=C(NC1CC1)[C@@H]1c2ccccc2C(=O)N(C2CCCCC2)[C@H]1c1ccc(CO)cc1`, the composite z-score in test [1] was 0.384; in test [5], 2.76; in test [7] it was 0.322; in test [8], -0.923; in [9], 0.25; in test [10] it was 0.595. Further, the z-score in [2] was 0.116 (inactive); in test [3], -0.0911 (inactive); in test [4], 0.0861 (inactive); in [6], 0.398 (inactive).
On to `[N-]=[N+]=NCc1ccccc1[C@H]1OC(c2ccc(OCCCO)cc2)=N[C@@]1(Cc1ccccc1N=[N+]=[N-])C(N)=O`, for which the composite z-score in [1] came out at 1.56; in [5], 3.31; in test [7], 0.0573; in test [8], 0.412; in [9], 1.09; in test [10], 0.0009. For the same molecule, the z-score in test [2] was 0.61 (inactive); in test [3], -0.678 (inactive); in [4] it was -1.39 (inactive); in test [6] it was 0.0539 (inactive).
As to `[N-]=[N+]=NCc1ccccc1C[C@@]1(C(N)=O)N=C(c2ccc(OCCCO)cc2)O[C@@H]1c1ccccc1N=[N+]=[N-]`, the composite z-score came out at 1.28 in test [1]; 3.22 in [5]; 0.137 in test [7]; 0.0508 in [8]; 0.516 in [9]; 0.0766 in [10]. Besides, the z-score is -0.506 (inactive) in test [2], -0.292 (inactive) in test [3], -0.531 (inactive) in test [4] and -0.331 (inactive) in test [6].
For `[N-]=[N+]=NCc1ccccc1C[C@@]1(C(=O)NCCN2CCOCC2)N=C(c2ccc(OCCCO)cc2)O[C@@H]1c1ccccc1`, the composite z-score in test [1] was 1.37; in test [5] it was 2.96; in [7] it was -0.0073; in test [8] it was 0.565; in test [9], 0.65; in test [10], -0.0128. Further, the z-score in [2] was -0.941 (inactive); in test [3], -3.76 (inactive); in [4], 15.8 (active); in [6], -0.304 (inactive).
Consider `CC[C@H]1C2=C3C(CC[C@H]4C(OCc5ccc(F)cc5C(F)(F)F)OC[C@](C)([C@@H]34)N(C(=O)OC(C)(C)C)C2)C(COC(C)=O)C1COC(C)=O` (stereo not given in full), for which the composite z-score in test [1] stood at 0.454; in test [5], 2.89; in test [7], 0.0909; in test [8] it was 0.539; in test [9] it was 1.13; in [10], 0.0507. The z-score in test [2] is -0.284 (inactive); in [3], 0.387 (inactive); in test [4], 1.46 (inactive); in test [6], -1.31 (inactive).
For the molecule `O=C1NC(=O)C2C1C=CC(C(O)C(O)CO)N2Nc1ccccn1` (stereo not given), the composite z-score is 0.635 in test [1]; 0.541 in test [5]; -0.343 in [7]; 0.349 in test [8]; 0.32 in test [9]; 0.0713 in test [10]. Besides, the z-score in test [2] is -0.517 (inactive); in [3] it was 0.294 (inactive); in test [4], -0.73 (inactive); in test [6], -1.02 (inactive).
As for `COc1ccc(NN2C(C(O)c3ccc(F)cc3)C=CC3C(=O)N(C4CCCCC4)C(=O)C32)cc1` (stereo not given), the composite z-score worked out at 1.56 in test [1]; 3.24 in test [5]; 0.12 in test [7]; 0.169 in test [8]; 1.07 in [9]; 0.0903 in test [10]. In addition, the z-score in test [2] was 0.0646 (inactive); in test [3], 1.09 (inactive); in test [4], 0.91 (inactive); in [6] it was -0.637 (inactive).
`C=CCNC(=O)[C@H]1[C@@H]2C(=O)O[C@@H](c3ccccc3)[C@@H](c3ccccc3)N2[C@@H](c2ccc(OCCO)cc2)[C@]12C(=O)N(C(=O)OCCOC)c1ccc(C#CCNC(N)=O)cc12`: the composite z-score was determined as 1.55 in test [1]; 1.97 in test [5]; 0.247 in test [7]; 1.84 in test [8]; 1.11 in [9]; 0.0173 in test [10]. Further, the z-score in test [2] was 1.91 (inactive); in test [3] it was 0.996 (inactive); in [4], 4.55 (inactive); in test [6] it was -0.121 (inactive).
For `C=C(CC1([C@@H](NP(=O)(c2ccccc2)c2ccccc2)[C@H]2C[C@@H]2CCCC)CC1)c1cccc(OC)c1`, the composite z-score in test [1] was -0.155; in [5], 1.66; in test [7] it was 0.179; in test [8], -0.239; in [9], 0.36; in test [10], -0.0563. For the same molecule, the z-score in test [2] was 0.557 (inactive); in test [3], 0.832 (inactive); in [4], 1.82 (inactive); in test [6], -0.768 (inactive).
On to `CCCCCCCCCCC(O)C1C=CC2C(=O)N(C)C(=O)C2N1Nc1ccccc1` (stereo not given), for which the composite z-score in test [1] is -1.19; in [5] it was 0.8; in [7], -0.405; in test [8] it was -0.387; in test [9], -1.4; in test [10], -0.247. For the same molecule, the z-score was 0.875 (inactive) in test [2], -1.53 (inactive) in [3], 0.882 (inactive) in [4] and -1.87 (inactive) in test [6].
In the case of `COC(=O)C[C@H]1O[C@]2(C(=O)N(C)c3ccccc32)[C@@H](C)[C@@H]1[Si](C)(C)c1ccccc1`, the composite z-score in test [1] is 1.17; in [5], 0.687; in test [7], 0.0718; in [8], 1.23; in test [9], 1.08; in test [10], -0.0675. The z-score was -4.03 (inactive) in test [2], -5.37 (inactive) in test [3], -2.45 (inactive) in test [4] and 0.23 (inactive) in test [6].
Consider `COCCOC(=O)N1C(=O)[C@@]2(c3cc(C#CCCO)ccc31)[C@H](c1ccc(O)cc1)N1[C@H](c3ccccc3)[C@H](c3ccccc3)OC(=O)[C@H]1[C@@H]2C(=O)NC[C@H](O)c1ccccc1`, for which the composite z-score was 1.53 in [1]; 2.15 in [5]; -0.195 in test [7]; 0.697 in [8]; 1.03 in [9]; -0.103 in test [10]. In addition, the z-score in test [2] is 1.08 (inactive); in test [3], 0.933 (inactive); in test [4], 3.26 (inactive); in test [6] it was 1.76 (inactive).
